Activity calls are given as the source filed them.
Assays:
[1] = E. coli DRC41 culture turbidity changes, primary screen, E. coli filamentation inducer project, strain DRC41, OD650, 48 h (AID 1152);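 note: E. coli MC1000 strain DRC41 lacking acrAB efflux pump and sulA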; details: E. coli DRC41 (acrAB sulA), higher = more signal, called active from +8 up or from −8 down
[2] = small-molecule binders of probe aLefty1, primary screen, biochemical, small-molecule microarray, 635/667 nm fluorescence (AID 1153); details: higher = more signal;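 note: score merges spot fluorescence with signal-to-noise ratio from the scanned slide images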
[3] = PSAC antagonists in infected red cells, primary screen, cell-based, P. falciparum Indochina, OD700, 1 h (AID 1154); details: P. falciparum Indochina infected RBC osmotic lysis, higher = more signal, called active from +8 up or from −8 down
[4] = PSAC antagonists in infected red cells, primary screen, cell-based, P. falciparum Indochina, OD700, 2 h (AID 1155);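 note: lysis reports solute entry through the parasite surface anion channel PSAC; channel blockers reduce lysis of infected cells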; details: P. falciparum Indochina infected erythrocytes, osmotic lysis OD700; higher = more signal, called active from +8 up or from −8 down
[5] = osmotic lysis modulators in infected erythrocytes, primary screen, PSAC antagonist project, cell-based, P. falciparum Indochina, OD700, 3 h (AID 1156); details: higher = more signal, called active from +8 up or from −8 down
[6] = PSAC antagonists in infected red cells, primary screen, cell-based, P. falciparum Indochina, OD700, 18 h (AID 1157); details: P. falciparum Indochina infected erythrocytes, osmotic lysis OD700, 18 h; higher = more signal, called active from +8 up or from −8 down
[7] = modulators of S6 phosphorylation in cells, primary screen, cell-based, A549, cytoblot, luminescence, serum-stimulated (AID 1158); details: A549 phospho-S6 cytoblot, 5 h, higher = more signal;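 note: serum-stimulated A549 lung adenocarcinoma cells; signal is phosphorylated S6 detected by cytoblot immunostaining with HRP secondary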
[8] = target: NADPH oxidase 2 (Homo sapiens) (UniProt P04839); test: NOX2-dependent H2O2 signal modulators, primary screen, NOX inhibitor project, cell-based, HEK293-NOX2, PMA-stimulated, Amplex Red fluorescence (AID 1159); details: 45 min, higher = more signal, called active from +8 up or from −8 down; note: test concentration not given here
Chain of NADPH oxidase 2 (Homo sapiens) (P04839 whole entry, looked up): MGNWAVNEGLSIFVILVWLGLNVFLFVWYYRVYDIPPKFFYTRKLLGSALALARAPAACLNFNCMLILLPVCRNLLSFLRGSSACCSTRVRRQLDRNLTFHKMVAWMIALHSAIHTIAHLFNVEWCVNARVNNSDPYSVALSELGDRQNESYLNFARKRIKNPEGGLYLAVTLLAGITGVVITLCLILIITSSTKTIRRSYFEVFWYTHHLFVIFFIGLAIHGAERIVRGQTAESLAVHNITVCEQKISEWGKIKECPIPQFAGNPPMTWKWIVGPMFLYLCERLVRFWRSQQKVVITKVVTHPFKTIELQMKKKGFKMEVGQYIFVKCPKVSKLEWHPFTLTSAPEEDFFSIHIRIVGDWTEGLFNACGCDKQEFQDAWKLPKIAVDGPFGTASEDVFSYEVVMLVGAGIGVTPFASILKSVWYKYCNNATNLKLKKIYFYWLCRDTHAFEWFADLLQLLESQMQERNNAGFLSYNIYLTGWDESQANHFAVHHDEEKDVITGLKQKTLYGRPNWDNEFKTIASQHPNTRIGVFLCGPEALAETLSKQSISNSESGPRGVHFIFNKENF

[9] = target: NADPH oxidase 4 (Homo sapiens) (UniProt Q9NPH5); test: NOX4-dependent H2O2 signal modulators, primary screen, NOX inhibitor project, cell-based, HEK293-NOX4, tetracycline-induced, Amplex Red fluorescence (AID 1160); details: 45 min, higher = more signal, called active from +8 up or from −8 down
Chain of NADPH oxidase 4 (Homo sapiens) (Q9NPH5 whole entry, looked up): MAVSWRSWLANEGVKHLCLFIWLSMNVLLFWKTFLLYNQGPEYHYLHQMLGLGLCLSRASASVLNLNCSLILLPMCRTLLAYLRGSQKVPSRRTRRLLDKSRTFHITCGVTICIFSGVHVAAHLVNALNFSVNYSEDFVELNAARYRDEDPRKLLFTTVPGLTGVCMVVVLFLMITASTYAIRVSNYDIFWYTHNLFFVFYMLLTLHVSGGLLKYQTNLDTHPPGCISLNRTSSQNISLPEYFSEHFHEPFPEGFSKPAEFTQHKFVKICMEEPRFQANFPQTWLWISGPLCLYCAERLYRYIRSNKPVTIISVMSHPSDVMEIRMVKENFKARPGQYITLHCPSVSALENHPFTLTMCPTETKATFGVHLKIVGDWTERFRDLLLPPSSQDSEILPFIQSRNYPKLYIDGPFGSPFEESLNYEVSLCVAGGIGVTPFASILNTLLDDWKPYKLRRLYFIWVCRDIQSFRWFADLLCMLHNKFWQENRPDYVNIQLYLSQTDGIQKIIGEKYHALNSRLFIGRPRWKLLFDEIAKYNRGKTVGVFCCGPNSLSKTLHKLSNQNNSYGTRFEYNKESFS

[10] = target: NADPH oxidase 5 (Homo sapiens) (UniProt Q96PH1); test: NOX5-dependent H2O2 signal modulators, primary screen, NOX inhibitor project, cell-based, HEK293-NOX5, Amplex Red fluorescence (AID 1161); details: HEK293-NOX5, ionomycin, 45 min, higher = more signal
Chain of NADPH oxidase 5 (Homo sapiens) (Q96PH1 whole entry, looked up): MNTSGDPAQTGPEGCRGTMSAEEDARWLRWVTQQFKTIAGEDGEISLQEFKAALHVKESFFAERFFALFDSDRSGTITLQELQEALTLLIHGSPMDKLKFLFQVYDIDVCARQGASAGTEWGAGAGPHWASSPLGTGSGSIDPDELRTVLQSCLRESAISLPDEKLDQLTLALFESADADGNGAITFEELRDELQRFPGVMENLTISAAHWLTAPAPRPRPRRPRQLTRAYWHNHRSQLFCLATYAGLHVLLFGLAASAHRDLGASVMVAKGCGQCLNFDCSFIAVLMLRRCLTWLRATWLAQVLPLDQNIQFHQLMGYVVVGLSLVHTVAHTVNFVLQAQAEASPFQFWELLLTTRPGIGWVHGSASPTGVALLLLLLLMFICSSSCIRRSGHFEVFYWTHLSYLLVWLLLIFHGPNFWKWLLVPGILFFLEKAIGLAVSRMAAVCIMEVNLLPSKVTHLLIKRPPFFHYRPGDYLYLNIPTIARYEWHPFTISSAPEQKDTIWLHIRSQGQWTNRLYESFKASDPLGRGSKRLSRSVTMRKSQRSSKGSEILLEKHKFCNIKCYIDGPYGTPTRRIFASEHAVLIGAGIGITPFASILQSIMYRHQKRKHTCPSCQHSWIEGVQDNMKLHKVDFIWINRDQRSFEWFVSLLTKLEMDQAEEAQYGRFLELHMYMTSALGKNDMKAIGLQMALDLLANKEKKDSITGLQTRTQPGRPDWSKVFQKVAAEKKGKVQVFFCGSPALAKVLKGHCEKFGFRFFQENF

[11] = A549 cell viability effects, profiling panel, calcein-AM fluorescence, 48 h, basal (AID 1162); details: higher = more signal; note: test concentration not given here
[12] = adipocyte viability effects, profiling panel, cell-based, 3T3-L1 adipocytes, calcein-AM fluorescence, 48 h, basal (AID 1163); details: 3T3-L1 adipocytes viability, higher = more signal; note: test concentration not given here
[13] = HepG2 cell viability effects, profiling panel, calcein-AM fluorescence, 48 h, basal (AID 1164); details: higher = more signal; note: test concentration not given here
[14] = MM1S cell viability effects, profiling panel, calcein-AM fluorescence, 48 h, basal (AID 1165); details: higher = more signal;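 note: viability of MM1S multiple myeloma cells under basal unstimulated conditions; test concentration not given here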
[15] = basal RPMI8226 viability, no added stimulus, profiling panel, cell-based, calcein-AM fluorescence, 48 h, PK04 Diversity Set (AID 1166); details: RPMI8226 myeloma viability, higher = more signal;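 note: cells grown under basal conditions without added stimulus; test concentration not given here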
[16] = basal HepG2 mitochondrial membrane potential changes, profiling panel, cell-based, JC-1 fluorescence, 24 h, 100 nL compound (AID 1167); details: higher = more signal; note: test concentration not given here
[17] = basal 3T3-L1 adipocyte mitochondrial potential changes, profiling panel, cell-based, JC-1 fluorescence, 3T3-L1 adipocytes, 24 h, 100 nL compound (AID 1168); details: JC-1 mitochondrial fluorescence, higher = more signal, called active from +8 up or from −8 down; note: test concentration not given here
[18] = basal RPMI8226 mitochondrial membrane potential changes, profiling panel, cell-based, JC-1 fluorescence, 24 h, 100 nL compound (AID 1169); details: RPMI8226 myeloma, JC-1 mitochondrial potential fluorescence, higher = more signal; note: test concentration not given here
[19] = basal MM1S mitochondrial membrane potential changes, profiling panel, cell-based, JC-1 fluorescence, 24 h, 100 nL compound (AID 1170); details: higher = more signal; note: test concentration not given here
[20] = A549 lung cancer cell viability effects, profiling panel, resazurin fluorescence, 24 h, PK04 Diversity Set (AID 1171); details: higher = more signal, called active from +8 up or from −8 down; note: test concentration not given here

SMILES | z-score [1] | composite z-score [2] | z-score [3] | z-score [4] | z-score [5] | z-score [6] | z-score [7] | z-score [8] | z-score [9] | z-score [10] | z-score [11] | z-score [12] | z-score [13] | z-score [14] | z-score [15] | z-score [16] | z-score [17] | z-score [18] | z-score [19] | z-score [20]
CCOC(=O)[C@H](Cc1ccccc1)NC(=O)CCC1CC(OC(=O)NCc2ccc3c(c2)OCO3)CC2(CCCC(COC(=O)NCCCN3CCCC3=O)O2)O1 (stereo not given in full) | 0.169 (inactive) | -0.572 | -0.709 (inactive) | 0.274 (inactive) | 0.218 (inactive) | 0.151 (inactive) | 0.125 | 0.996 (inactive) | 0.689 (inactive) | -0.044 | 0.0325 | 0.484 | -0.152 | -0.59 | -1.6 | 1.97 | -0.654 (inactive) | 0.517 | 0.547 | 0.529 (inactive)
CC(CCN1CCCCc2nc(C)c(C)cc21)=NO[C@H](C)c1cn([C@@H]2COC[C@H]2O)nn1 | 0.431 (inactive) | -0.0088 | 0.682 (inactive) | 0.406 (inactive) | 0.116 (inactive) | 0.342 (inactive) | -0.363 | -0.526 (inactive) | 0.167 (inactive) | -0.376 | 0.368 | -0.807 | 0.251 | 0.287 | 0.0323 | 0.0457 | 0.229 (inactive) | 1.18 | -0.992 | -0.454 (inactive)
O=C1[C@H]2[C@H]3[C@H](O)[C@H](O)CC(=NO[C@@H]4O[C@H](CO)[C@@H](O)[C@H](O)[C@H]4O)[C@H]3CC[C@H]2C(=O)N1c1ccc(F)cc1F | -0.205 (inactive) | 0.0865 | 2.95 (inactive) | 0.454 (inactive) | 0.887 (inactive) | 0.159 (inactive) | -0.56 | -0.307 (inactive) | 0.73 (inactive) | 0.667 | -0.32 | 0.528 | -0.846 | 0.0224 | -0.3 | 0.419 | -0.35 (inactive) | -0.177 | -0.709 | 1.09 (inactive)
COc1ccc(COC(=O)NN=C2C[C@@H](O)[C@@H](O)[C@@H]3[C@@H]4C(=O)N(C[C@@H]5CCCO5)C(=O)[C@@H]4CC[C@H]23)cc1 | -0.39 (inactive) | 0.544 | 3.23 (inactive) | 0.632 (inactive) | 0.398 (inactive) | 0.548 (inactive) | -0.308 | -3.46 (inactive) | 0.223 (inactive) | 0.0239 | 0.0369 | -0.0792 | -0.592 | 0.634 | -0.107 | -0.402 | -1.22 (inactive) | -0.148 | -1.02 | -0.0101 (inactive)
CO[C@@H]1COC(=O)CC=C[C@H](C)[C@H](OC)COC(=O)[C@@H]2CCCN2C(=O)CC=C[C@H]1C | -0.2 (inactive) | -0.276 | 0.521 (inactive) | 0.457 (inactive) | -0.0249 (inactive) | 0.158 (inactive) | -0.0291 | 1.18 (inactive) | -0.686 (inactive) | 0.294 | -0.125 | 0.846 | -0.138 | 0.0805 | -0.822 | 1.07 | 0.332 (inactive) | 0.114 | 1.03 | -0.541 (inactive)
CC(CCC(=O)OC[C@H]1O[C@H](C#Cc2ccccc2)C=C[C@@H]1Oc1ccc(C)cc1)=NOC(C)CN1CCCCc2nc(C)c(C)cc21 (stereo not given in full) | -0.131 (inactive) | -0.191 | 4.27 (inactive) | 0.459 (inactive) | 0.983 (inactive) | 0.662 (inactive) | -0.487 | -0.802 (inactive) | -0.341 (inactive) | -0.461 | 0.393 | -0.239 | 0.0574 | -2.15 | -1.73 | 1.34 | -2.02 (inactive) | -0.325 | -0.737 | 0.599 (inactive)
CO[C@@H](C1CCCCC1)[C@@H](C)[C@H](OCc1cccc(Br)c1)[C@@H](C)CO | -0.409 (inactive) | -0.401 | 2.08 (inactive) | 1.29 (inactive) | -1.8 (inactive) | 0.957 (inactive) | -0.337 | -0.787 (inactive) | 0.0443 (inactive) | -2.45 | -2.34 | -0.348 | -2.22 | -3.02 | -4.04 | -4.59 | 0.408 (inactive) | -1.11 | -0.184 | -1.21 (inactive)
CCOC(=O)CCN1C(=O)[C@H]2[C@H]3[C@H](O)[C@H](O)CC(=NO[C@@H]4O[C@H](CO)[C@@H](O)[C@H](O)[C@H]4O)[C@H]3CC[C@H]2C1=O | 0.131 (inactive) | 0.493 | -0.266 (inactive) | -0.163 (inactive) | -0.788 (inactive) | -0.0643 (inactive) | 0.199 | 0.444 (inactive) | 0.451 (inactive) | -0.9 | 0.484 | -0.961 | -0.898 | -0.359 | -0.0451 | -1.13 | -0.647 (inactive) | -0.225 | -0.171 | -0.292 (inactive)
COC(=O)[C@H](C)NC(=O)CCC1CC(OC(=O)NCc2cccc3ccccc23)CC2(CCCC(COC(=O)NCc3ccccc3)O2)O1 (stereo not given in full) | -0.249 (inactive) | 0.378 | 0.385 (inactive) | -0.254 (inactive) | 0.0409 (inactive) | 0.0533 (inactive) | 0.362 | 1.42 (inactive) | 0.73 (inactive) | 1.06 | 0.217 | 0.2 | -0.653 | 0.621 | 0.769 | 1.46 | 0.818 (inactive) | 0.662 | -0.845 | 2.64 (inactive)
